EBV gp42 inh: EBV gp42 inhibition; AID 1085; inhibition, % (tested at 21.74 µM); Fluorescence polarization binding assay, mP read-out; 0.42% of 220,000 active; in the data active = inhibition above about 50%
MCL1-BIM inh: inhibitors of human MCL1 binding to BIM-BH3 peptide. GST-MCL1 / FITC-Bim-BH3 fluorescence polarization. inhibition, % at 10.9 µM. 0.68% of 320,000 active;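 active = inhibition above the mean inhibition of all tested compounds plus 3 SD, set per campaign, cut at about 40% in these data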;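 note: 0% = DMSO wells and 100% = unlabeled Bim-BH3 peptide control; higher means more loss of mP so more displacement of Bim peptide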
MEX-5 binding: C. elegans MEX-5 TCR-2 RNA binding activity; activity score (negative = inhibition of binding), % at 10 µM; 0.38% of 300,000 active; Q9XUB2; AID 1832; MEX-5/FITC-TCR2 RNA binding, fluorescence polarization; hits give low values;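 active = inhibition past about -25% in most replicates, and total fluorescence under double the plate's negative control median, limit read from the data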;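 note: 0% = DMSO and -100% = 5 µM competing unlabeled TCR2 RNA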
Bcl-xL primary: blocks human Bcl-xL binding to Bim BH3 peptide; Q07817; GST-Bcl-xL / FITC-Bim BH3 peptide fluorescence polarization; inhibition, % at 10.9 µM; 0.7% of 320,000 active; AID 2129;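 active = inhibition above the mean of all tested compounds plus 3 SD, cutoff set per campaign, cut at about 30% in these data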;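 note: 0% = DMSO wells and 100% = unlabeled Bim-BH3 peptide competitor; inhibitors lower millipolarization by displacing the labeled peptide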
Target sequence (Q07817 whole entry, looked up): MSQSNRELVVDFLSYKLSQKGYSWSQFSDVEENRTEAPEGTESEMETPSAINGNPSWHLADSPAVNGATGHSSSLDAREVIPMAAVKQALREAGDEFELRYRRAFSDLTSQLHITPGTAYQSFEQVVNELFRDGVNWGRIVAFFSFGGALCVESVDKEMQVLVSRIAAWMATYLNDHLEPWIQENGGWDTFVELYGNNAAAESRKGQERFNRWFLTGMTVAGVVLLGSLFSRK
E coli Lon inh: inhibitors of E. coli Lon protease; 0.42% of 360,000 active; purified E. coli Lon protease, fluorescence polarization; inhibition, % at 7.94 µM; in the data active = inhibition above about 13%, passing the limit was not always enough;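 note: 0% = enzyme with probe and DMSO and 100% = no enzyme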
GLD-1 TGE inh: GLD-1-TGE RNA interaction inhibition (C. elegans); purified GLD-1 + fluorescein TGE RNA, fluorescence polarization; inhibition, % at 5.96 µM; 0.44% of 320,000 active;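 active = percent inhibition above a per-plate cutoff, the plate mean of test compounds plus 3 SD, cut at about 30% in these data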;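 note: 0% = DMSO wells with GLD-1 and probe and 100% = wells lacking GLD-1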
Target sequence (Q17339 whole entry, looked up): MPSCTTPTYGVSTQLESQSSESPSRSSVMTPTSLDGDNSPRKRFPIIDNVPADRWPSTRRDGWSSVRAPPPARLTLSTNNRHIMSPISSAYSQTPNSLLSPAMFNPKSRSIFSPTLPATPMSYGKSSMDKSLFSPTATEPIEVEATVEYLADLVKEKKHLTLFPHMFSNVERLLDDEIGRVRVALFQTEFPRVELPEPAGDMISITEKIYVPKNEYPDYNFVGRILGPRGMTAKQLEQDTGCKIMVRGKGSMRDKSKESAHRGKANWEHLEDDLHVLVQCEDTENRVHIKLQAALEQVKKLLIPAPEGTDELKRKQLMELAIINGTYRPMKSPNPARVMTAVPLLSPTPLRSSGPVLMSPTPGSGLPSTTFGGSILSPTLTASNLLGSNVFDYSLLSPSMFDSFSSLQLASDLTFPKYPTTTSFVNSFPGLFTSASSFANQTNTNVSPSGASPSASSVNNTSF
GLD-1 TGE cf: confirmation of C. elegans GLD-1 TGE RNA binding inhibitors; shares compounds with GLD-1 TGE inh; GLD-1/FL-TGE RNA fluorescence polarization, biochemical; inhibition, % at 5.96 µM; 10% of 550 active; AID 2459;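 active = average inhibition across triplicates above the hit cutoff set in the primary screen, cut at about 32% in these data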;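 note: 0% = GLD-1 with RNA probe and DMSO and 100% = wells lacking GLD-1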
E coli Lon conf: E. coli Lon inhibition confirmation | shares compounds with E coli Lon inh | purified E. coli Lon, fluorescence polarization | inhibition, % at 7.94 µM | 31% of 1,400 active; in the data active = inhibition above about 16%;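 note: 0% = enzyme with probe and DMSO and 100% = no enzyme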
The depositor's hits bear a star; i = inactive; ? = inconclusive; nt = no result given; + = active, no number. Most compounds without a hit are left out; they make up all but 1.4% or so of the library.

SMILES | EBV gp42 inh | MCL1-BIM inh | MEX-5 binding | Bcl-xL primary | E coli Lon inh | GLD-1 TGE inh | E coli Lon conf | others
CC1CN(C2=Nc3cccc4cccc2c34)CC(C)O1 (stereo not given) | 35.2 | 34.7 | -18.9 | 38.0* | 28.1* | 47.4* | 13.8 | GLD-1 TGE cf=35.8*
CCN(CC)C(=O)c1[nH]cnc1C(=O)Nc1cccc(Cl)c1 | nt | -2.9 | nt | -0.1 | 0.5 | 1.2 | nt
O=C1C2CC=C(Cl)CC2C(=O)N1CCc1ccccc1 (stereo not given) | 25.3 | 40.7* | -33.9* | 33.0* | 25.3* | 42.6* | 47.9* | GLD-1 TGE cf=20.7
O=c1[nH]c(NCCO)c(N=Cc2ccccc2)c(=O)[nH]1 | nt | 10.0 | -5.7 | 13.5 | 10.6 | 4.2 | nt
CCOc1ccc(-c2noc(-c3cccnc3)n2)cc1OCC | -8.9 | 3.4 | nt | 1.1 | -1.1 | 102.5* | nt | GLD-1 TGE cf=-1.9
COc1cc2c(cc1OC)[C@@H](NC(=O)C(C)C)[C@H](OCc1ccccc1)C2 | nt | nt | nt | nt | -6.3 | nt | nt
CCCc1ccc2oc(C(=O)NCCc3cnn(C)c3)c(C)c2c1 | nt | 3.1 | -2.6 | 3.8 | 19.3* | 7.2 | -3.5
Cc1cccn2c(=O)c(C=O)c(Cl)nc12 | 1.5 | 24.1 | -1.9 | 26.9 | -3.1 | 14.4 | nt
C=CCN1C(=O)[C@]2(c3ccccc31)C1CCCC=C1C(C#N)=C(N)C2(C#N)C#N (stereo not given in full) | -11.7 | -5.8 | 2.3 | -4.8 | -5.6 | -0.8 | nt
COc1ccc(O)c(/C=C2/SC(=S)N(Cc3ccccc3)C2=O)c1 | nt | -68.0 | 0.4 | -37.6 | -224.6 | -20.6 | nt
COc1ccc(S(=O)(=O)N2CN(Cc3ccco3)c3nc4ccccc4nc32)cc1 | 21.2 | 9.5 | -0.2 | 9.1 | 28.0* | 7.8 | -10.6
C=CCN1C=C(C(C)=O)C(=O)CC1 | nt | nt | nt | nt | 10.6 | nt | nt
Cc1ccc(C)n1CCN1CCN(C(=O)CC#N)CC1 | -7.5 | 12.9 | -1.1 | 10.8 | -2.8 | -8.1 | nt
O=C(OCCCOC(=O)c1ccc(Br)o1)c1ccc(Br)o1 | nt | 0.7 | -0.7 | 2.1 | -5.4 | 3.0 | nt
C=C(C)CSc1nc2nc(C)cc(C)n2n1 | 0.3 | 34.5 | -0.9 | 29.4 | -8.5 | 35.2* | nt | GLD-1 TGE cf=-7.0
CCOc1cccc(C2C(C(=O)c3ccc(C)o3)=C(O)C(=O)N2c2nnc(C)s2)c1 (stereo not given) | nt | nt | nt | nt | -2.9 | nt | nt
CCCSc1cc(NCCOC(=O)CCC)c([N+](=O)[O-])c2nonc12 | 5.2 | 4.3 | -1.7 | 6.6 | 5.7 | 6.9 | nt
COc1cc(OC)cc(C(=O)NCc2ccc3c(c2)cc(C)n3C)c1 | 9.2 | 34.5 | 1.2 | 30.4* | 45.7* | 51.7* | 6.3 | GLD-1 TGE cf=7.4
CCCCN(C(=O)c1ccc([N+](=O)[O-])o1)c1c(N)n(CC(C)C)c(=O)[nH]c1=O | nt | 39.4 | -28.3* | 33.6* | 39.8* | 37.1* | 28.7* | GLD-1 TGE cf=64.5*
O=C(CNC(=O)c1cccnc1)N/N=C/c1ccc(O)cc1O | nt | 19.8 | -0.4 | 20.7 | -1.3 | 32.8* | nt | GLD-1 TGE cf=11.0
Cc1cccc(/C=C2\Oc3cc(OS(C)(=O)=O)ccc3C2=O)c1 | 2.4 | 6.8 | 0.3 | 9.3 | 0.9 | 11.1 | nt
CC(C)(C)c1cc(C(=O)N/N=C/c2ccc(-c3ccccc3[N+](=O)[O-])o2)n[nH]1 | nt | 42.3* | -2.6 | 47.8* | 25.1* | 75.4* | 7.0
Cc1nc2ccc(NC(=S)N3CCN(c4ccccn4)CC3)cc2nc1C | -17.9 | 11.3 | -0.3 | 5.3 | -5.5 | 3.6 | nt
Oc1cccc(N2Cc3ccccc3C2)c1 | nt | 10.0 | -11.9 | 9.8 | 0.3 | 0.5 | nt
Cc1cc(C)nc(SCc2ccc(C(=O)N/N=C3\CCCC(=O)C3)cc2)n1 | -5.0 | 13.9 | -1.3 | 7.7 | 22.6* | 43.2* | -10.0 | GLD-1 TGE cf=-9.1
SMILES | EBV gp42 inh | MCL1-BIM inh | MEX-5 binding | Bcl-xL primary | E coli Lon inh | GLD-1 TGE inh | E coli Lon conf | others
O=S(=O)(c1cccs1)N1CN(Cc2cccs2)c2nc3ccccc3nc21 | -34.0 | 4.9 | -2.1 | 2.3 | 17.8* | 2.9 | -33.7
Cc1ccc(C2N(c3ccccc3)C(=O)N3CCCN23)cc1 (stereo not given) | 3.5 | 0.9 | -0.9 | 3.1 | 36.0* | -2.6 | -11.0
Cc1ccc(S(=O)(=O)N[C@H](C(=O)Oc2ccc3c(C(F)(F)F)cc(=O)oc3c2)c2ccccc2)cc1 | 12.3 | 45.3* | -14.5 | 45.3* | 19.8* | 50.4* | nt | GLD-1 TGE cf=44.3*
CCOC(=O)c1c(-n2c(C)cc(C=O)c2C)sc2c1CCCC2 | -12.5 | -0.5 | 0.9 | -2.7 | 9.8 | 6.1 | nt
COc1cc(C(CC(=O)N2CCCC2)c2c(OC)cc(OC)c3ccc(=O)oc23)cc(OC)c1OC (stereo not given) | -11.9 | 38.5 | -38.6* | 35.6* | 37.0* | 55.4* | 13.9
Cc1nn(C)cc1S(=O)(=O)N1CCN(Cc2ccccc2Cl)CC1 | -8.6 | 7.6 | -1.8 | 4.9 | -10.2 | 8.2 | nt
CCCCC1=CC2=C(c3ccco3)C(=O)C(C)(OC(=O)c3ccc(OC)cc3)C(=O)C2=CN1C(CO)CO (stereo not given) | -3.2 | 24.7 | -22.7 | 25.2 | 31.2* | 33.7* | 4.8 | GLD-1 TGE cf=15.1
Cc1ccc(-c2nnc3n2CCCCC3)cc1 | -4.0 | 1.9 | 0.3 | 6.6 | -1.4 | 1.8 | nt
CN1CCN(c2nc3nonc3nc2N2CCN(C)CC2)CC1 | -6.4 | 28.5 | -5.2 | 33.1* | 8.0 | 35.0* | nt | GLD-1 TGE cf=4.1
Cn1c(O)c(C2=c3ccccc3=NC2=O)[nH]c1=S | -18.8 | 26.3 | -0.9 | 11.6 | 6.2 | 2.8 | nt
Cc1ccc(-n2c(N)c(C(=O)Nc3c(C)n(C)n(-c4ccccc4)c3=O)c3nc4ccccc4nc32)cc1 | 20.7 | -18.0 | -0.3 | -6.4 | -3.8 | 5.5 | nt
CCOC(=O)NC(=O)C(/C=N/c1sccc1C(=O)OC)=C(\C)O | -6.4 | 9.2 | -3.3 | 17.2 | 42.0* | 46.1* | 5.1 | GLD-1 TGE cf=2.6
CCOC(=O)CSc1nnc(Cc2cc(=O)[nH]c(=O)[nH]2)n1-c1ccc(Cl)cc1 | 7.3 | 26.1 | -10.2 | 20.7 | 15.2* | 38.0* | 11.6 | GLD-1 TGE cf=6.9
CCCOc1ccc(N2CC(C(=O)NC3=NCCS3)CC2=O)cc1 (stereo not given) | -2.4 | 4.5 | 0.6 | -3.0 | 4.4 | 4.0 | nt
CCCCNc1ccc2c3c(cccc13)C(=O)N(CCCC)C2=O | 180.7* | nt | ? | nt | 134.7* | nt | i
O=C(Cc1ccc(NC(=O)C2CCN(C(=O)C3CCC3)CC2)cc1)Nc1ccc(C(=O)N2CCOCC2)cc1 | nt | nt | nt | nt | -4.7 | nt | nt
CC(=O)Nc1ccc(N2C(=O)c3cccc(NC(C)=O)c3C2=O)cc1 | -18.5 | 2.2 | 1.0 | 2.1 | -9.8 | 51.2* | nt | GLD-1 TGE cf=-0.2

High-throughput results from PubChem BioAssay.
